Inhibition data for 25 compounds are collected here from ChEMBL document CHEMBL4296182, “CO-ADD screening of NIH NCI Diversity Set V”.

As a reminder, the Inhibition is the relative decrease from the control value, in per cent.

For one test, the system named is Staphylococcus aureus. In words: Antibacterial activity against Staphylococcus aureus MRSA ATCC 43300 (CO-ADD:GP_020); MIC in CAMBH media using NBS plates, by Resazurin F(560/590). It counts as functional. The following applies: Concentration 20 uM, ASSAY_TEST Inhibition of Bacterial Growth, detection method Resazurin, Fluorescence (ex560/em590), MEDIA CAMHB, plate type 384well, CORNING #3640, time 18 hr. In general terms: Resazurin is reduced to fluorescent resorufin, in cell work by metabolically active cells.

In the next test the test system is Acinetobacter baumannii. In words: Antibacterial activity against Acinetobacter baumannii ATCC 19606 (CO-ADD:GN_034); MIC in CAMBH media using NBS plates, by Resazurin F(560/590). It counts as functional. The following applies: Concentration 20 uM, ASSAY_TEST Inhibition of Bacterial Growth, detection method Resazurin, Fluorescence (ex560/em590), MEDIA CAMHB, plate type 384well, CORNING #3640, time 18 hr.

For another test, the system named is Escherichia coli. In words: Antibacterial activity against Escherichia coli ATCC 25922 (CO-ADD:GN_001); MIC in CAMBH media using NBS plates, by Resazurin F(560/590). It counts as functional. The conditions noted are these: Concentration 20 uM, ASSAY_TEST Inhibition of Bacterial Growth, detection method Resazurin, Fluorescence (ex560/em590), MEDIA CAMHB, plate type 384well, CORNING #3640, time 18 hr.

The subject of another test is Klebsiella pneumoniae. The following applies: Concentration 20 uM; ASSAY_TEST Inhibition of Bacterial Growth; detection method Absorption (OD600); MEDIA CAMHB; plate type 384well; NBS; CORNING #3640; time 18 hr.
A further test concerns Candida albicans. The following applies: 20 µM.
The subject of another test is Cryptococcus neoformans. The conditions noted are these: Concentration 20 uM; ASSAY_TEST Inhibition of Fungal Growth; detection method Resazurin; Absorption (OD600-OD570); plate type 384well; NBS; CORNING #3640.

The structures appear in SMILES notation. For part of these data: Entries with a potency or affinity are not part of this list.

For `Cc1nc2ccccc2nc1N1CCCC1`, the Inhibition in the test with Staphylococcus aureus is 12.43%; in the test with Acinetobacter baumannii, -3.73%; in the test with Escherichia coli it was 4.2%; in the test with Klebsiella pneumoniae it was 6.96%; with Candida albicans it was 2.02%; in the test on Cryptococcus neoformans, -9.29%.

In the case of `CC(C)COC(=O)NC1c2ccccc2Oc2ccccc21`, the Inhibition in the test with Staphylococcus aureus was 8.22%; with Acinetobacter baumannii, -2.15%; in the test on Escherichia coli it was 3.09%; in the test on Klebsiella pneumoniae it was 8.74%; in the test on Candida albicans it was 5.64%; in the test with Cryptococcus neoformans it was -2.37%.

In the case of `Oc1ccccc1-c1nc2c3ccccc3c3ccccc3c2[nH]1`, the Inhibition with Staphylococcus aureus is 17.7%; in the test with Acinetobacter baumannii it was 0.13%; with Escherichia coli it was 3.46%; with Klebsiella pneumoniae it was 14.09%; with Candida albicans, 6.21%; in the test on Cryptococcus neoformans, -5.55%.

For `CC(C)c1nc2c(=O)n(C)c(=O)n(C)c2[nH]1`, the Inhibition was 10.47% in the test on Staphylococcus aureus; -19.52% in the test with Acinetobacter baumannii; 12.69% in the test on Escherichia coli; -1.01% in the test with Klebsiella pneumoniae; -1.8% with Candida albicans; -13.14% with Cryptococcus neoformans.

Regarding `Cc1nc(S)nc(O)c1CCC1OCCO1`, the Inhibition is 13.84% with Staphylococcus aureus; -2.91% in the test with Acinetobacter baumannii; 10.14% in the test with Escherichia coli; -2.98% with Klebsiella pneumoniae; -0.82% in the test with Candida albicans; -7.17% with Cryptococcus neoformans.

Turning to `Cc1cc(C)n(C(=N)NC(=O)c2ccc([N+](=O)[O-])cc2)n1`, the Inhibition with Staphylococcus aureus was 1.83%; with Acinetobacter baumannii it was 1.39%; in the test on Escherichia coli it was -7.33%; with Klebsiella pneumoniae, 8.27%; in the test on Candida albicans it was 3.88%; in the test on Cryptococcus neoformans it was 44.63%.

Consider `COc1cc(OC)c2c(=O)cc(-c3cccnc3)oc2c1`, for which the Inhibition was 13.2% in the test on Staphylococcus aureus; 11.57% in the test with Acinetobacter baumannii; -0.96% with Escherichia coli; 9.22% in the test with Klebsiella pneumoniae; 2.37% in the test on Candida albicans; -8.93% in the test on Cryptococcus neoformans.

For the compound `C1CCC(NC2=NCCO2)CC1`, the Inhibition was -4.28% with Staphylococcus aureus; -18.87% in the test with Acinetobacter baumannii; 9.63% in the test with Escherichia coli; 6.74% in the test on Klebsiella pneumoniae; -0.27% with Candida albicans; -10.7% with Cryptococcus neoformans.

On to `O=C(Nc1ccsn1)c1ccc(Cl)cc1Cl`, for which the Inhibition in the test with Staphylococcus aureus was 2.74%; in the test on Acinetobacter baumannii it was -9.67%; with Escherichia coli, 7.73%; in the test with Klebsiella pneumoniae it was 13.89%; with Candida albicans it was 3.31%; in the test on Cryptococcus neoformans, 7.18%.

As to `O=NC1=C(c2cccc([N+](=O)[O-])c2)Nc2ccccc2S1`, the Inhibition in the test with Staphylococcus aureus was 0.76%; in the test on Acinetobacter baumannii it was 0.77%; in the test on Escherichia coli, -6.48%; in the test on Klebsiella pneumoniae it was 32.11%; in the test on Candida albicans it was 13.1%; in the test on Cryptococcus neoformans it was -8.32%.

With `C=CCN=C(S)Nc1cccc([N+](=O)[O-])c1`, the Inhibition is -6.7% in the test with Staphylococcus aureus; -8.3% in the test on Acinetobacter baumannii; 0.98% in the test on Escherichia coli; 6.17% in the test on Klebsiella pneumoniae; 0.93% in the test with Candida albicans; -2.12% in the test with Cryptococcus neoformans.

`OCc1nnn(-c2ccccc2)c1CO`: the Inhibition is 11.04% with Staphylococcus aureus; -9.88% in the test on Acinetobacter baumannii; 7.14% with Escherichia coli; 22.49% in the test on Klebsiella pneumoniae; -4.02% in the test on Candida albicans; -6.38% in the test with Cryptococcus neoformans.

Consider `CC(=O)Nc1cccc(NC(C)=O)n1`, for which the Inhibition in the test with Staphylococcus aureus is 23.71%; with Acinetobacter baumannii, -5.95%; in the test on Escherichia coli it was 17.6%; in the test on Klebsiella pneumoniae, 13.05%; in the test with Candida albicans, -2.4%; with Cryptococcus neoformans, -1.6%.

On to `O=C1COc2cccnc2N1`, for which the Inhibition was 8.1% in the test on Staphylococcus aureus; -14.05% with Acinetobacter baumannii; 0.48% with Escherichia coli; 27.65% in the test with Klebsiella pneumoniae; 4.29% in the test with Candida albicans; -2.63% with Cryptococcus neoformans.

Consider `Nc1ncnc2c1ncn2C=C=CCO`, for which the Inhibition was 13.44% with Staphylococcus aureus; 8.12% in the test with Acinetobacter baumannii; -2.59% with Escherichia coli; 6.59% in the test with Klebsiella pneumoniae; 1.58% with Candida albicans; -2.86% with Cryptococcus neoformans.

Consider `COc1ccccc1NC(=O)Nc1cc(C(C)C)ccc1C`, for which the Inhibition in the test on Staphylococcus aureus was 13.43%; in the test on Acinetobacter baumannii, 2.93%; in the test with Escherichia coli it was -1.81%; in the test on Klebsiella pneumoniae, -0.93%; in the test with Candida albicans, 0.16%; in the test on Cryptococcus neoformans, -4.04%.

Take `C(=N\N=c1/nnn(Cc2ccccc2)[nH]1)/c1ccccc1`: the Inhibition was 11.96% in the test on Staphylococcus aureus; -3.55% in the test on Acinetobacter baumannii; 3.73% in the test with Escherichia coli; 9.14% in the test on Klebsiella pneumoniae; 6.47% in the test with Candida albicans; -8.48% with Cryptococcus neoformans.

As to `Nc1ccc2c(c1)nnn2-c1ccccc1`, the Inhibition in the test with Staphylococcus aureus is 10.19%; in the test with Acinetobacter baumannii, -3.79%; in the test with Escherichia coli, 12.06%; in the test on Klebsiella pneumoniae, -7.86%; in the test on Candida albicans, -4.43%; in the test on Cryptococcus neoformans, -12.32%.

Consider `O=C(O)CSc1nc2ccccc2s1`, for which the Inhibition is 14.28% in the test on Staphylococcus aureus; -9.51% with Acinetobacter baumannii; 3.19% in the test on Escherichia coli; 0.1% with Klebsiella pneumoniae; 13.9% in the test on Candida albicans; -12.74% in the test on Cryptococcus neoformans.

Regarding `Cc1cc(=O)n2c3c(c4c(cc13)c(CN(C)C)cc(=O)n4C)OC2.Cl`, the Inhibition with Staphylococcus aureus was -3.31%; with Acinetobacter baumannii, 19.85%; in the test on Escherichia coli, 6.04%; in the test with Klebsiella pneumoniae it was 7.61%; in the test on Candida albicans, -0.27%; in the test on Cryptococcus neoformans, -11%.

For the compound `CC(=O)NCC1(O)CCCC(C)C1` (stereo not given), the Inhibition was 7.69% in the test on Staphylococcus aureus; -13.88% in the test on Acinetobacter baumannii; 5.11% with Escherichia coli; 9.82% in the test with Klebsiella pneumoniae; 1.28% with Candida albicans; -5.78% with Cryptococcus neoformans.

In the case of `NC(=O)Oc1cccc(OC(N)=O)c1`, the Inhibition was 9.68% in the test on Staphylococcus aureus; -13.95% in the test with Acinetobacter baumannii; 4.31% in the test on Escherichia coli; 5.21% in the test with Klebsiella pneumoniae; 2.21% in the test on Candida albicans; -9.78% with Cryptococcus neoformans.

With `CC(C)C(=O)c1ccc(O)c(O)c1`, the Inhibition with Staphylococcus aureus was -0.55%; in the test on Acinetobacter baumannii, -3.52%; in the test with Escherichia coli it was -12.2%; in the test on Klebsiella pneumoniae, 9.02%; with Candida albicans, 3.31%; with Cryptococcus neoformans it was 21.92%.

`CCN(CC)c1ccc(/C=C/c2cc(-c3ccccc3)c3ccccc3n2)cc1`: the Inhibition in the test with Staphylococcus aureus is 16.67%; with Acinetobacter baumannii, 5.92%; in the test on Escherichia coli, 4.61%; in the test with Klebsiella pneumoniae it was 11.78%; in the test with Candida albicans it was 4.35%; in the test with Cryptococcus neoformans, -9.69%.

For the compound `Sc1nc2c[nH]c(S)nc-2n1`, the Inhibition was 21.94% with Staphylococcus aureus; -11.86% in the test with Acinetobacter baumannii; 14.36% in the test with Escherichia coli; 15.98% with Klebsiella pneumoniae; 5.35% in the test on Candida albicans; -7.36% in the test on Cryptococcus neoformans.
